Measurements: PubChem BioAssay (NCI)
Compounds without any hit were thinned out: in the full panel of roughly 83,000, 20% have a hit.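 The test compound was applied at a single concentration to cells in 96-well plates for 48 hours, and percent growth was recorded.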 A number with no mark means an inactive call. The source made the active and inactive calls. Rule for the calls: active = growth percent below 10; inactive = the rest.

Tests used:
Assay in all cases: NCI-60 one-dose screen, 48 h (100 = growth as untreated, 0 = no growth, -100 = all killed)
Conditions in all cases: 10 µM
T-47D breast = test system: T-47D breast
BT-549 breast = test system: BT-549 breast
MDA-MB-435 melanoma = test system: MDA-MB-435 melanoma
SW-620 colon = test system: SW-620 colon
MCF7 breast = test system: MCF7 breast
HCT-116 colon = test system: HCT-116 colon
HCC-2998 colon = test system: HCC-2998 colon
KM12 colon = test system: KM12 colon

Compound | growth (T-47D breast) | growth (BT-549 breast) | growth (MDA-MB-435 melanoma) | growth (SW-620 colon) | growth (MCF7 breast) | growth (HCT-116 colon) | growth (HCC-2998 colon) | growth (KM12 colon)
Cc1nc2scc(-c3ccc(Cl)cc3)n2c(=O)c1CCN1CCOCC1 | 76.6% | 103% | 95.8% | 105% | 90.2% | 105% | 106% | 107%
C=CCNC(=S)NN | 50.5% | 99.2% | 95.4% | 85.5% | 8.89% (active) | 6.82% (active) | 107% | 98.6%
COc1ccc(C2=Cc3ccc(OC(C)=O)cc3OC2)cc1 | 87.3% | 97.5% | 91.9% | 101% | 101% | 104% | 95% | 88.9%
Cc1ccccc1[P+](Cc1ccccc1)(c1ccccc1)c1ccccc1 | -3.4% (active) | 10.3% | 1% (active) | 30% | 10.4% | 12.7% | 16.5% | 8.7% (active)
O=c1oc2cc(OS(=O)(=O)C3CC3)ccc2c2c1CCCCCC2 | 57.6% | 80.1% | 94.8% | 96.5% | 81.6% | 82.5% | 90.8% | 77.8%
CCCCCC(CCC)COC(=O)c1ccc(OC)cc1 (stereo unspecified) | 87.7% | 104% | 106% | 104% | 92.5% | 100% | 99.5% | 109%
Cc1cc(C)c(C(=O)OC(C)CNC2CCCCC2)c(C)c1 (stereo unspecified) | 100% | 92.4% | 90.8% | 100% | 97.8% | 86.3% | 103% | 98.2%
O=C(Nc1cccc(C(F)(F)F)c1)C(Cl)Cl | 87.9% | 102% | 103% | 104% | 90.2% | 98.1% | 105% | 94.8%
CCC1(C)OC(=O)NC1=O (stereo unspecified) | 93.8% | 93.3% | 112% | 110% | 97.7% | 87.7% | 99% | 107%
CCCCc1ccc(NC(=O)N(CCCl)N=O)cc1 | 112% | 85.4% | 92% | 93% | 92.7% | 97.1% | 117% | 94.3%
CCc1ccc(-c2nnc(COc3ccc(-c4nc5ccccc5[nH]4)cc3OC)o2)cc1 | 87.9% | 51.7% | 56.7% | 58.1% | 33.5% | 28.9% | 81.6% | 58%
CCN(CC)CCOC(=O)c1ccc(NC(=O)Nc2cccc(Cl)c2)cc1 | 87.1% | 92.9% | 103% | 104% | 95% | 95% | 99.7% | 98%
CS(=O)(=O)Nc1ccc(Nc2c3ccccc3nc3cc(Cl)ccc23)cc1 | 26.9% | 52.4% | 54.1% | 30.4% | 18.6% | 16.5% | 42.6% | 48.2%
CCOCC[P+](c1ccccc1)(c1ccccc1)c1ccccc1 | 18% | 36.9% | 28.8% | 60% | 31.1% | 38.1% | 31.7% | 25.8%
Nc1ccc2c(c1)Cc1cc(N)c(Cl)cc1-2 | 54.3% | 90.3% | 94.3% | 108% | 42.6% | 100% | 103% | 108%
COc1ccc(C(=O)c2sc3nc(-c4cccs4)ccc3c2N)cc1OC | 25.3% | 48.9% | 5.62% (active) | 45.4% | 24.7% | 43.3% | 82% | 38.1%

Compound | growth (T-47D breast) | growth (BT-549 breast) | growth (MDA-MB-435 melanoma) | growth (SW-620 colon) | growth (MCF7 breast) | growth (HCT-116 colon) | growth (HCC-2998 colon) | growth (KM12 colon)
Cc1ccc(-n2c(-c3cc4c([nH]c5ccccc54)c(-c4cccc(O)c4)n3)n[nH]c2=S)cc1 | 20.4% | -35.7% (active) | 1.24% (active) | 10.5% | 2.88% (active) | 3.29% (active) | -52.5% (active) | 5% (active)
COc1cc(Cn2c(-c3ccccc3)c(Cl)c3c2-c2oncc2CC3)cc(OC)c1 | 73.8% | 87.4% | -0.829% (active) | 15.8% | 102% | 47.5% | 84.4% | 41.7%
O=C(O)CNS(=O)(=O)c1ccc(OCCOc2ccc(S(=O)(=O)NCC(=O)O)cc2)cc1 | 93.5% | 105% | 113% | 103% | 98.6% | 103% | 98.1% | 99.5%
COc1cc(-c2nc3ccccc3[nH]2)ccc1OCc1nnc(-c2ccc(Br)cc2)o1 | 68.4% | 98.4% | 81% | 102% | 53.6% | 59.9% | 102% | 69.2%
COC(=O)[C@]12CC[C@@H](C)[C@H](C)[C@@H]1C1=CC[C@@H]3[C@@]4(C)CC(=O)[C@H](O)[C@@]5(C)COC(=C45)C[C@@]3(C)[C@]1(C)CC2 | -37.3% (active) | -61.7% (active) | -27.6% (active) | -60% (active) | -45.8% (active) | -76.2% (active) | -88.1% (active) | -64.1% (active)
COc1ccc(Cn2cc3c(c2-c2cc(OC)c(OC)c(OC)c2)CCc2cnoc2-3)cc1N | 43.4% | 26.3% | -37% (active) | 20.4% | 16% | 0.095% (active) | -9.27% (active) | 1.77% (active)
C[n+]1c(/C=C/c2c[nH]c3ccccc23)ccc2ccccc21 | 12.1% | 94.7% | 60.3% | 48.8% | 19.4% | 31% | 75.6% | 38.9%
COc1ccc(-c2cc(/C=C/C(=O)c3ccc(N)cc3)[nH]n2)cc1OC | 50.3% | 55.4% | 46.8% | 10.2% | 14.9% | 17.4% | 38.8% | 5.98% (active)
O=C1/C(=C/c2ccc(O)cc2O)N=C2SCCCN12 | 85% | 96.9% | 99.2% | 107% | 108% | 99.5% | 119% | 91.3%
CCCCCCCCCCCCCC[n+]1ccc(C)cc1 | 12.4% | -45% (active) | -64.8% (active) | -3.73% (active) | 0.934% (active) | 0.372% (active) | -69.7% (active) | -97.9% (active)
COc1c(-c2c3sc(=O)[nH]c3nc3c2c(=O)[nH]n3C(C)C)cc2c(c1OC)OCO2 | 98.6% | 84.6% | 90.9% | 108% | 106% | 101% | 107% | 101%
CC(=O)OCC(COC(C)=O)(COC(C)=O)COC(C)=O | -11.3% (active) | 112% | 111% | 108% | 93.8% | 111% | 101% | 102%
COC(=O)[C@]12CC[C@@H](C)[C@H](C)[C@@H]1C1=CC[C@@H]3[C@@]4(C)CC(=O)[C@H](O)[C@@](C)(CO)[C@@H]4C(=O)C[C@@]3(C)[C@]1(C)CC2 | -15.8% (active) | -31.4% (active) | 11.4% | 1.83% (active) | -13.4% (active) | -43.1% (active) | -61.1% (active) | -37.3% (active)
COc1cc(-c2nc3cc(Cl)c(Cl)cc3[nH]2)ccc1OCC(=O)NN | 66.9% | 95% | 63.6% | 80.9% | 73.4% | 96.1% | 103% | 64.6%
CCOC(=O)Cn1nnc(-c2ccc(OCc3ccccc3F)cc2)n1 | 72.6% | 96.9% | -2.38% (active) | 83.3% | 75.8% | 80.1% | 100% | 75.6%
CC(CNC(Cc1ccccc1)c1ccccc1)NC(Cc1ccccc1)c1ccccc1 (stereo unspecified) | 14.6% | 60.9% | 63.4% | 26.4% | 8.12% (active) | 13.2% | 20.1% | 22.2%
